Bioassay records as filed in PubChem BioAssay.
Rab9 prom act: activates the Rab9 promoter | Huh7 Rab9 promoter-luciferase reporter, luminescence, 24 h | Potency, µM (titrated, usually from 9.22 µM), for the others: top-dose activation, negative = inhibition, actives largely listed as activators | 320,000 compounds, 2.8% hits | AID 485297; note: % of control where 0% means no effect; nearly all actives have a fitted effect of over 60% in size
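Rab9 promoter-driven luciferase in stably transfected Huh7 cells; 1500 cells/well rested 2 h, exposed to compound in DMSO for 24 h at 37 °C, 5% CO2. Luminescence read 10 min after adding luciferase reagent at ambient temperature.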
FLuc counter: inhibits or activates purified firefly luciferase, miR-21 counter-screen; P08659; purified FLuc, Km substrates, luminescence inhibition; Potency, µM (titrated, usually from 57.5 µM), inactives show at the top dose activity change, negative = inhibition, most hits filed as inhibitors; 360,000 compounds, 6.9% hits;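 note: plate controls were vehicle for no effect and reference inhibitor for full effect; nearly all actives have a fitted effect of over 55% in size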
Target sequence (P08659 whole entry, looked up): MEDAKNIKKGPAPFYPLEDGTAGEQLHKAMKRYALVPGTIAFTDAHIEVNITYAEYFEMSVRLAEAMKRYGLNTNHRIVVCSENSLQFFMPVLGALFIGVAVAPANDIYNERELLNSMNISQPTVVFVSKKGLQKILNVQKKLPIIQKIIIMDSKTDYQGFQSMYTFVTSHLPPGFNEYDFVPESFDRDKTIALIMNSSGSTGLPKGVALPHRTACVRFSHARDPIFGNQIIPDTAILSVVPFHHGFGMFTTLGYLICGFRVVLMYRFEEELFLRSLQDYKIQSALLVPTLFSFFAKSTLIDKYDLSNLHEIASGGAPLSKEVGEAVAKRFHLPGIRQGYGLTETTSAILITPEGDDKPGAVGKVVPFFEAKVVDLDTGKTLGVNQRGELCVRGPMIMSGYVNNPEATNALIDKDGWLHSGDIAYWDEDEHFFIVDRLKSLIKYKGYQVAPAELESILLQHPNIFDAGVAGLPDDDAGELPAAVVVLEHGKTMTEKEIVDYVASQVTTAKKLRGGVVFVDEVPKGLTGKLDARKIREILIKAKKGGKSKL
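Biochemical qHTS of compounds, final roughly 60 µM downward over six points, against 10 nM purified firefly luciferase using Km concentrations of substrates (10 uM D-luciferin, 10 uM ATP) in Tris acetate pH 7.5 buffer; luminescence output.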
ELG1 genotox: genotoxicity induction in ELG1-luciferase HEK293T cells | 330,000 compounds, 1.3% hits | Potency, µM (highest dose often 46 µM), for the others: top-dose activity change, positive = activation, actives largely listed as activators | HEK293T ELG1-luciferase reporter, luminescence, 16 h; note: % of control where 0% means no effect; nearly all actives have a fitted effect of over 60% in size
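Genotoxic stress is detected as increased luminescence from luciferase-tagged ELG1 in HEK293T cells, measured with ONE-Glo after a 16 hr treatment at 37 °C.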
uPA generation: blocks generation of uPA at the cell surface. cell surface uPA generation assay, qHTS. Potency, µM (top dose mostly 38.3 µM), for inactives: top-dose activity change, negative = inhibition, actives largely listed as inhibitors. 330,000 compounds, 0.31% hits; active = well fitted inhibition curve with a large enough effect; inconclusive = small, poorly fitted or top-dose-only effect; inactive = no such curve, though single readings can be large or run the other way; tested in mouse RAW 264.7 cells; note: % is set by controls: 0 for no effect and ±100 for the full control effect; nearly all actives have a fitted effect of over 55% in size
NPC1 promoter act: NPC1 promoter activation | 320,000 compounds, 2.4% hits | AID 485313 | Potency, µM (doses to about 9.22 µM), for inactives: top-dose activation, usual class: activators | Huh7 NPC1 promoter luciferase reporter, 24 h; note: % of control where 0% means no effect; nearly all actives have a fitted effect of over 60% in size
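Huh7 reporter cells (NPC1 promoter driving luciferase) are dosed with compound for 24 h at 37 °C, 5% CO2; luciferase detection reagent is then added and luminescence measured after 10 min at ambient temperature.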
SMN2 splice up: enhancers of SMN2 splice variant expression; Potency, µM (series often up to 46.1 µM), for inactives: at the highest dose activity change, positive = activation, usual class: activators; 210,000 compounds, 2.8% hits; HEK293 SMN2-luciferase splicing reporter, luminescence, 30-36 h; note: % of control where 0% means no effect; nearly all actives have a fitted effect of over 55% in size
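HEK293 cells carry an SMN2 […]–luciferase reporter in which exon 7 inclusion puts luciferase in frame. Cells were plated 10-12 h before compound addition, then incubated 30-36 h at 37C. ONE-Glo luminescence was read; sodium butyrate at 4.5 mM final served as control.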
* hit, by the source's call; ? = inconclusive; / = not tested or not shown; [ ] = dose if it differs, or a comment. Sampled rows, rich in hits. Any-hit rate of the full collection: about 7.3%. Unless noted, calls come from the whole dose curve; as a rule, active = well fitted curve in the direction sought with a large enough effect; inconclusive = small, poorly fitted or top-dose-only effect, or another doubt; inactive = no such curve, though single readings can be large; an effect the other way counts as inactive or inconclusive. Potency is the fitted concentration of half-maximal effect.

SMILES | Rab9 prom act | FLuc counter | ELG1 genotox | uPA generation | NPC1 promoter act | SMN2 splice up
CC(C)N1CCc2c(sc(NC(=O)c3cc(-c4cccs4)nc4ccccc34)c2C(N)=O)C1 | -7% | -24% | -10% | ? | 0% | -6%
C(=N\Nc1nc(Nc2ccccc2)nc(N2CCCCC2)n1)/c1ccco1 | 26% | 6µM* | -11% | / | 5% | /
O=C1/C(=C/c2ccccc2[N+](=O)[O-])COc2ccccc21 | -15% | 17µM* | -21% | ? | -23% | -86%
Cc1ccc(NC(=O)C(=O)NCc2ccco2)cc1 | / | -17% | / | / | / | 18µM*
COc1ccccc1N1CCN(c2ncnc3c2c(-c2ccccc2)cn3-c2cccc(C)c2)CC1 | / | 1% | / | / | / | /
CCn1c(/C=C/c2ccccc2Cl)nc2ccccc2c1=O | 22% | 27µM* | 6% | -1% | 21% | /
Cc1c(C(=O)N/N=C/c2ccc(Cl)cc2)[nH]c2ccc(Cl)cc12 | -19% | -13% | 3% | 0.35µM* | -18% | ?
Nc1nccc(/C=C/c2c(F)cccc2Cl)n1 | ? | 24µM* | ? | -10% | 23% | ?
O=C(NC(=O)c1ccccc1O)c1ccc(C(F)(F)F)cc1 | ? | 3µM* | 5% | 2% | ? | /
C/C(=N\Nc1ncnc2sc(C)c(C)c12)c1ccccn1 | 8% | 5.4µM* | ? | 5% | ? | /
CCOC(=O)CNC(=O)CSc1nc(-c2cccc(C)c2)ns1 | 6% | 24µM* | -4% | -3% | 2% | 5%
CN(Cc1ccccc1)S(=O)(=O)c1ccc2[nH]c(=O)ccc2c1 | 1% | 0% | ? | 1% | -1% | /
O=C(c1cccc(S(=O)(=O)N2CCOCC2)c1)N(Cc1ccco1)Cc1cccs1 | 7% | 6% | -3% | ? | -1% | /
COc1cc(NC(=O)Cn2nc(C(F)(F)F)c3c2CCC3)cc(OC)c1OC | / | -2% | / | / | / | -2%
CCOC(=O)Cc1csc(NC(=O)c2cc(C)on2)n1 | / | / | / | -2% | / | /
COc1ccc(NC(=O)N2CCCCC2)cc1 | 24% | -22% | ? | / | 17% | ?
Cc1ccnc2c1ccc1ccccc12 | 13% | 17µM* | 2% | 5% | -6% | /
O=C1CC(c2ccccc2)c2c(n3ncnc3[nH]c2=O)N1 (configuration not stated) | / | -2% | / | / | / | /
CCNc1nc2c(c(=O)[nH]c(=O)n2C)n1Cc1ccc(F)cc1 | -2% | 2% | 23µM* | -12% | 0% | ?
COc1ccc(C(=O)N2CCc3ccc(NC(=O)c4ccccn4)cc3C2)cc1F | 27% | 21µM* | -16% | -20% | ? | /
COc1ccc(NC(=O)CCc2c(C)nn(-c3ccc(N4CCOCC4)nn3)c2C)cc1Cl | / | 21µM* | / | / | / | /
C=Cc1ccc(C=C)cc1 | / | / | / | / | / | -9%
Cc1cc(C2=NNC(=NCCc3ccccc3)SC2)c(C)n1-c1c(C)n(C)n(-c2ccccc2)c1=O | 2% | -6% | -5% | 0% | -4% | /
CN(C)/C=N/c1ncn(-c2ncc(C(F)(F)F)cc2Cl)n1 | 2.2µM* | ? | ? | -7% | 3.2µM* | 11µM*
O=C(Nc1cccc(-c2cnc3ccccc3n2)c1)C1CC(=O)N(c2ccccc2)C1 (configuration not stated) | -1% | ? | -10% | -7% | 15% | /
C=CCNc1nc(-c2cccs2)c(CC(=O)O)s1 | 0% | -1% | -1% | -1% | 2% | /
Cc1ccc2c(c1)c1c(c(=O)n(-c3ccccc3C)c(=O)n1Cc1ccccc1F)n2C | / | -1% | / | / | / | /
Cc1ccccc1OCCCCn1nnc2sc3c(c2c1=O)CCC(C)C3 (configuration not stated) | / | 5% | / | / | / | 8%
CCCCCCCCCCCCCCC(C(=O)O)C(O)(CC(=O)OC)C(=O)O (configuration not stated) | / | / | / | / | / | -12%
